In the library only some 5.3% were active in any assay of this set; here they are far more common.
Mot1-301 SUMO – blocks SUMOylation pathway, rescuing yeast Mot1-301 growth; S. cerevisiae Mot1-301 growth rescue, ATP luminescence, 38.5C; percent above DMSO median, 100 means doubled; growth rescue, % at 18.8 µM; 320,000 compounds, 1% hits;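 active = every valid replicate shows activation above 250% relative to neutral control wells; inactive = the rest, any valid replicate at or below 250%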;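 note: OY570 slx delta 5 strain wells were the positive control but not used for scaling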
HIF act – HIF pathway transcriptional activation; U2OS HRE-luciferase reporter, luminescence; normalized: DMSO 0%, desferrioxamine 100%; activation, % at 7.5 µM (by protocol); 300,000 compounds, 0.32% hits; AID 1910;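 active = mean activation of at least 10% of the iron chelator positive control signal, with at least half of replicates also reaching 10%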
M18AAP inhibitor – blocks P. falciparum M18 aspartyl aminopeptidase. inhibition, % at 7.35 µM. recombinant PfM18AAP, H-Glu-NHMec fluorogenic cleavage. AID 1822. 290,000 compounds, 1.2% hits;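 active = inhibition above the campaign mean inhibition over all tested compounds plus 3 SD, cut at about 28% in these data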;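 note: 0% = plate median of test compound wells and 100% = 2 mM ZnCl2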
ALR inh – blocks human ALR sulfhydryl oxidase activity; P55789; purified ALR, DTT oxidation, H2O2 HRP-luminol luminescence; inhibition, % (no concentration beside the values); 290,000 compounds, 3.8% hits;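 active = mean replicate inhibition above about 79%, with every replicate also reaching it, limit read from the data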
Target sequence (P55789 whole entry, looked up): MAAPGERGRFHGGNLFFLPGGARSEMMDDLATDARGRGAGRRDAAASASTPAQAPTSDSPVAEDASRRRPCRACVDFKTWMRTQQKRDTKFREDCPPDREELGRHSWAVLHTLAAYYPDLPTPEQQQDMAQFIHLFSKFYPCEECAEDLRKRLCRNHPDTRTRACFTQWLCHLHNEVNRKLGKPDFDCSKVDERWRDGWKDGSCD
* = called active by the depositor; i = inactive; ? = inconclusive; · = no result given; + = active, no number.

SMILES	Mot1-301 SUMO	HIF act	M18AAP inhibitor	ALR inh
Cc1cc(C)cc(NC(=S)N2CCN(c3ncccn3)CC2)c1	-18.0	-0.1	8.1	-3.6
O=c1c2ccccc2nc2n1C(CBr)CN2 (centres undefined)	-16.5	-0.3	2.1	-9.6
O=C(CSc1c(Cl)cccc1Cl)NC1CCCc2ccccc21 (centres undefined)	349.2*	-0.6	2.8	·
Cc1ccc(CC(=O)N(C)CC(=O)Nc2ccc(N3CCOCC3)cc2)cc1C	-4.8	-0.3	·	99.4*
O=C(N/N=C/c1ccccc1)C(O)c1ccccc1 (centres undefined)	0.0	0.2	-1.2	-10.4
COc1ccc(N2CCN(C3CCCN(Cc4ccc(F)c(F)c4)C3)CC2)cc1 (centres undefined)	13.0	1.9	2.9	40.9
COc1ccc(N2CCN(C(CNC(C)=O)c3ccc4c(c3)OCO4)CC2)cc1 (centres undefined)	-14.9	-1.0	5.6	88.0*
Cc1ccc(C(=O)c2coc3cc([N+](=O)[O-])c(O)c([N+](=O)[O-])c23)cc1	45.9	0.4	33.4*	-19.9
C=C[C@@H]1c2cc(C)ccc2N(S(=O)(=O)c2ccc(C)cc2)[C@H](c2ccccc2)C1(C#N)S(=O)(=O)c1ccccc1 (some centres undefined)	-7.0	·	·	-0.5
Nc1c(Nc2ccccc2)c2ccccc2oc1=O	37.4	-0.9	1.7	98.5*
O=C(CSc1nnnn1C1CC1)N1CCN(c2cccc(Cl)c2)CC1	7.8	·	·	-3.6
C#CCNc1cc(-c2ccccc2)nc2ncnn12	-2.5	-0.6	-5.5	-4.9
CCc1ccc2oc(-c3ccc(NC(C)=O)cc3)nc2c1	-1.3	2.4	1.9	96.4*
C/C(=N\Nc1nc(C)cc(C)n1)c1ccc(N2CCOCC2)cc1	-0.8	0.6	8.7	99.2*
CC(C)(C)NC(=O)NC(=O)COC(=O)CNS(=O)(=O)c1ccc(Br)cc1Cl	2.9	-0.3	8.0	-5.4
N#C/C(=C\c1c[nH]c2ccccc12)C(=O)NC1CC1	-23.6	4.7	-11.9	-10.6
Cc1ccc(NC(=O)CSc2nc(=O)cc(N)n2CCc2ccccc2)cc1	7.3	0.2	-0.8	98.9*
O=C(CSc1nccc(=O)[nH]1)Nc1ccc2ccccc2c1	21.7	·	·	11.7
C=CCn1c(=O)c(C(=O)NC(C)c2ccccc2)c(O)c2ccccc21 (centres undefined)	-3.9	-0.6	3.1	-17.9
COc1ccc(N2CCN(C(=O)c3ccc(Br)o3)CC2)cc1	-7.4	0.0	-3.2	83.6*
O=C(CSc1nnc(NC(=O)c2cccc(F)c2)s1)NC1CCCC1	-26.1	0.1	-0.8	·
CN1CCN(C(=O)c2ccccc2NC(=O)CCN2C(=O)c3ccccc3C2=O)CC1	336.2*	0.2	1.2	-0.9
CC1(c2ccc(O)cc2)NC(=O)N(c2ccccc2)N1 (centres undefined)	31.6	0.6	12.3	97.7*
O=C1c2ccccc2NC(c2ccc(O)cc2)N1/N=C/c1ccc(O)cc1 (centres undefined)	-8.0	1.6	-6.0	99.4*
CCC(C(=O)Nc1ccc(C(=O)Nc2ccccc2C(=O)O)cc1)c1ccccc1 (centres undefined)	3.0	0.3	-4.1	79.4*
SMILES	Mot1-301 SUMO	HIF act	M18AAP inhibitor	ALR inh
Oc1c(C(c2ccccc2Cl)N2CCCC2)ccc2cccnc12 (centres undefined)	-2.5	59.0*	5.1	58.6
COc1ccc(N2CCN(C(=O)CSc3ncn[nH]3)CC2)cc1	-11.1	0.1	·	99.1*
Cc1ccc(Oc2ccc(OCC(=O)NC3CCS(=O)(=O)C3)cc2)cc1 (centres undefined)	67.1	-23.0	-3.2	8.9
O=C(CCCCCCC(=O)NCc1ccccc1)NCc1ccccc1	5.9	-0.7	-2.2	·
COc1ccc(-c2cc3cc(OC)c(OC)cc3c(C)n2)cc1C	5.6	1.5	-1.0	-2.1
Cc1nnc(SCC(=O)Nc2sc3c(c2C(N)=O)CCC(C)C3)[nH]c1=O (centres undefined)	2.1	·	·	45.1
O=C(COC(=O)CSc1ccc2ccccc2c1)NC1CCCC1	-9.1	0.0	-1.1	99.6*
O=C(/C=C/c1ccccc1)NC(=S)Nc1ccc(N2CCOCC2)cc1	11.1	-0.2	3.2	-10.5
Cn1cccc1CC(=O)N/N=C/c1cc([N+](=O)[O-])ccc1Cl	239.1	0.1	3.5	3.2
CCc1noc(C)c1C(=O)OCC(=O)c1ccc(OC)c(OC)c1	-19.1	·	·	·
CN=c1scc(-c2ccccc2F)n1/N=C/c1ccc(O)c(O)c1O	·	-2.2	30.7*	·
CCOC(=O)NC(=O)C(=CNc1ccccc1C)C(=O)NC(=O)OCC	137.5	0.1	-3.1	-0.5
Cc1ccc(/C=N/N(Cc2ccccc2)c2ccccc2)o1	i	-0.4	-11.0	9.5
CN(C)c1ccc(/C=N/NC(=O)c2ccccn2)cc1	-10.5	1.5	5.2	87.5*
Cc1ccc(S(=O)(=O)N(C)C)cc1NC(=O)C1CCCN(C(=O)c2ccc(Cl)cc2)C1 (centres undefined)	i	1.0	·	-12.5
O=C(Cn1cnc2ccccc2c1=O)NCCC(=O)N1CCN(c2ccccc2)CC1	73.8	-0.3	-5.6	95.8*
COc1ccc(N2CCN(C(=O)CCCCn3c(=O)[nH]c4ccsc4c3=O)CC2)cc1	·	-0.2	0.0	83.2*
O=C(NCc1ccco1)c1ccc2c(c1)N(Cc1ccccc1)C(=O)CS2=O (centres undefined)	9.7	-0.2	26.0	-4.5
CC(C)c1ccc(NC(=O)C2CCCCC2C(=O)O)cc1 (centres undefined)	+	-0.4	-11.6	-5.2
O=C(Nc1ccccc1N1CCN(C(=O)c2ccc(Cl)cc2)CC1)c1cccnc1	-7.4	-0.3	-12.1	-13.9
CCOC(=O)CSc1nc2ccc(Nc3nc(N4CCOCC4)nc(N4CCOCC4)n3)cc2s1	4.3	0.3	-3.4	99.0*
COc1ccc(/C=C/c2cccc[n+]2C)c(O)c1	-7.2	-1.8	-9.8	·
Cc1ccc(Nc2nc(CSc3nnnn3C)cs2)cc1	·	4.0	-2.7	98.6*
Cc1ccc(N2C(=O)SC(N(CC(=O)O)c3cccc(C)c3)C2=O)cc1 (centres undefined)	-0.1	1.7	-7.1	98.8*
O=C1Nc2ccccc2/C1=N/N=C/c1cccc(O)c1	1.7	-0.3	-3.0	·
SMILES	Mot1-301 SUMO	HIF act	M18AAP inhibitor	ALR inh
C#CCOCCOCCOCCNc1nc(N2CCN(C(=O)[C@H](C)n3cc(CCCN=C(N)N)nn3)CC2)nc(N2CCN(C(=O)[C@H](C)n3cc(CCCN=C(N)N)nn3)CC2)n1	9.9	0.0	0.6	-12.4
CCOC(=O)C(=O)Nc1nc(-c2ccc3c(c2)CCN3C(=O)C2CC2)c(C)s1	0.4	0.6	10.2	99.1*
Cc1ccccc1S(=O)(=O)NCc1ccc(N2CCN(C)CC2)cc1	4.4	0.7	-3.5	-1.9
Fc1ccc(Br)cc1C1C=C(c2ccc(Br)s2)Nc2ncnn21 (centres undefined)	-5.8	0.5	39.2*	88.4*
O=C1CCCN1CCC(=O)N1CCCC(Nc2ccc(F)cc2)C1 (centres undefined)	-5.2	-0.6	1.5	46.3
CCN(CC)c1ccc(/C=N/Nc2ccccc2)c(O)c1	35.0	1.5	19.9	?
CCCNC(=O)C(Cc1ccc(Cl)cc1)NC(=O)c1ccc(C#N)cc1 (centres undefined)	3.6	·	·	0.9
COc1cc2c(C(=O)NCc3ccc4c(c3)OCO4)cn(CC(C)C)c(=O)c2cc1OC	11.0	-0.1	8.4	-0.6
